The results in this text go back to ChEMBL document CHEMBL4513216, “Probing the Open Global Health Chemical Diversity Library for Multistage-Active Starting Points for Next-Generation Antimalarials” (ACS Infect Dis, 2020).

The whole screen tested about 68,000 compounds, of which about 2,700 (4%) showed an effect of 50% or more. The sample as a whole holds a higher share of strong results than the screen did.

The subject of this test is Plasmodium berghei. Description: Screen against P. berghei liver stage (PbLuc), transformed with Luciferase, at 2uM. It is filed as functional, HepG2. Particulars: tested at 2 uM.
On to `CCCSCC(=O)NCc1cccc(CN(C)CC)c1`, for which the INHIBITION was 15.56%.
With `CSCC(C)(O)CNS(=O)(=O)c1cccc(Cl)c1` (stereo unspecified), the INHIBITION is recorded as 56.89%.
Take `CNc1ncc(C(=O)N2CCOC(C(=O)NC3CCCC3)C2)cn1` (stereo unspecified): the INHIBITION was 8.75%.
On to `CCC1CN(C(=O)c2csc3nc(-c4ccc(Cl)cc4)cn23)CCN1` (stereo unspecified), for which the INHIBITION stood at 22.83%.
As to `Cc1ccccc1-c1ncc(CNCc2csc(C(C)C)n2)s1`, the INHIBITION is reported as -17.01%.
The value for `Cc1n[nH]c(C)c1CNC(=O)CSCc1ccccc1Cl` was 37.77%.
In the case of `CN(C)C(=O)CN1CCC2(CCN(C(=O)N3CCCC3)CC2)C1=O`, the INHIBITION is -4.75%.
With `Cc1cccc(CNC(Cc2ccsc2)c2nc(C)c(C)s2)n1` (stereo unspecified), the INHIBITION came out at 8.75%.
As to `Cn1c(C2CC2)nc2c1CCN(Cc1nc3ccccc3s1)C2`, the INHIBITION is on record as 14.59%.
Turning to `Cc1cc(NCCC(=O)NC2CCCC2)nc(-c2ccncc2)n1`, the INHIBITION is -82.36%.
Turning to `CC(C#N)CNS(=O)(=O)c1ccc(F)c(Br)c1` (stereo unspecified), the INHIBITION is listed as -27.36%.
Consider `CNC(=O)CC1CC2(CCN(c3ncccn3)CC2)c2ccccc21` (stereo unspecified), for which the INHIBITION was 2.87%.
In the case of `Cc1cc(C(=O)NCCc2c(C)nn(C)c2C)nc(N2CCCCC2)n1` it was 52.82%; in that of `CCC[C@@H]1CN(Cc2ccc(C(F)(F)F)nc2)C[C@H]1C(=O)O`, 21.97%; in that of `O=C(C1CCCO1)N1CCC(n2cc(-c3ccsc3)nn2)CC1` (stereo unspecified), 7.67%.
As for `CCC1(C)Cc2ccccc2-c2nc(NCCCO)nc(O)c21` (stereo unspecified), the INHIBITION was found to be 44.7%.
In the case of `c1cncc(OCC2CN(Cc3ccsc3)Cc3nccn3C2)c1` (stereo unspecified), the INHIBITION is listed as 45.82%.
Turning to `Cn1cc(C2COC3(CCN(C(=O)Cc4ccccc4)CC3)C2)cn1` (stereo unspecified), the INHIBITION is reported as 2.27%.
Regarding `O=S(=O)(C1CC1)N1C[C@H](Oc2ccccn2)[C@H]2OCCC[C@H]21`, the INHIBITION is recorded as 17.77%.
For `COc1ccc(C2CC(=O)Nc3c2nc2n3CCCC2)cc1O` (stereo unspecified), the INHIBITION is 24.29%.
The value for `O=C(c1cccc(F)c1)N1CCC2(CC1)CC(N1CCOCC1)C2` was -21.77%; that for `Cc1nc(C)n(C2CCCN(C(=O)c3ccc(OC(C)C)nc3)C2)n1` (stereo unspecified) was 3.33%.
For `CC(C)OCc1cccc(CNc2cnn(C)c(=O)c2Cl)c1`, the INHIBITION worked out at 4.18%.
For the molecule `Clc1ccccc1C1(c2ccnc(-c3ccncc3)n2)CCNCC1`, the INHIBITION stood at -14.84%.
The value for `COc1c(CNC2CCOc3ccccc32)c(C)nn1C` (stereo unspecified) was 64.08%; that for `c1cncc(OCc2n[nH]c3c2CN(Cc2cccs2)C3)c1` was 14.94%; that for `N#Cc1ccnc(N2CCC(c3nccn3Cc3cscn3)CC2)c1` was 45.58%.
Regarding `CCc1csc(C2CCCN(C(=O)c3ccc(=O)n(CC)n3)C2)n1` (stereo unspecified), the INHIBITION is listed as 60.09%.
As to `COc1ccccc1CC(=O)N1CCN(Cc2ccco2)C[C@@H]1C`, the INHIBITION is reported as 4.19%.
As for `CC(C)c1n[nH]c(C2CN(C(=O)CCc3cscn3)CCO2)n1` (stereo unspecified), the INHIBITION is 53.33%.
For `CC(CC(=O)NCCNS(C)(=O)=O)C1CCCCC1` (stereo unspecified), the INHIBITION is recorded as -13.76%.
Consider `CCCS(=O)(=O)N1Cc2c(ncn2Cc2ccccc2)C[C@H]1C(=O)OC`, for which the INHIBITION is listed as 39.73%.
The value for `CC1CN(Cc2ccccc2)CCCN1CCS(C)(=O)=O` (stereo unspecified) was -7.07%.
In the case of `O=C(O)CN1CCC(F)(F)C2(CCN(c3ccccc3)C2)C1` (stereo unspecified) it was -21.78%; in that of `CCCN1C[C@@H]2CC[C@H]1CN(C(=O)c1ccc(N(C)CCO)cc1)C2`, 6.73%.
With `Cc1nn(C)cc1CN1C[C@H]2CC[C@@H](C1)N(Cc1c(C)noc1C)C2=O`, the INHIBITION came to 35.46%.
Take `CNC(=O)c1csc(-c2cccnc2)n1`: the INHIBITION is 30.63%.
Take `Cc1nc[nH]c1CN(Cc1ccccc1)C1CC(C)(C)NC(C)(C)C1`: the INHIBITION came out at 50.68%.
For the molecule `CCOc1cc(CN(C)CCC#N)ccc1OC(F)F`, the INHIBITION stood at 14.17%.
Turning to `COc1cccc(CN2CCOC(c3cnccn3)C2)c1F` (stereo unspecified), the INHIBITION is listed as 4.47%.
Regarding `CCCc1nc(C(C)(C)NC(=O)C2CC(=O)N(CC)C2)no1` (stereo unspecified), the INHIBITION is given as -2.17%.
On to `Cc1noc(NC(=O)c2ccc(Br)cc2)n1`, for which the INHIBITION amounted to -43.47%.
With `CNC(=O)C1CCN(c2ncc3c(n2)CCN3c2ccccc2)C1` (stereo unspecified), the INHIBITION turned out to be 51.96%.
Take `COCC(O)CN(C)c1cc(C(F)(F)F)nc(-c2cccnc2)n1` (stereo unspecified): the INHIBITION is on record as -2.47%.
Regarding `CC1(C)CNC(=O)CN(C(=O)Cc2ccccc2)C1`, the INHIBITION stood at 30.56%.
For `C[C@@H]1CN(Cc2ccccc2)CCN1C(=O)NCc1nccs1`, the INHIBITION worked out at 14.83%.
On to `COCCN1CC[C@@H]2O[C@@H](COCC(=O)N3CCCC3)CC[C@@H]21`, for which the INHIBITION is on record as -14.49%.
For the molecule `O=C(Nc1cc(F)ccc1OCC1CCCO1)N1CCCC1` (stereo unspecified), the INHIBITION is recorded as -5.1%.
In the case of `c1cncc(COCc2nnc3n2CCN(Cc2cccs2)C3)c1` it was 29.95%; in that of `Cc1nc(-c2cc(Cl)c3c(c2)CC(CN)O3)c[nH]1` (stereo unspecified), 74.44%; in that of `O=C(NC1CCC1)[C@@H]1CCO[C@@H]2CCN(C3CCCC3)C[C@H]21`, 51.26%.
The value for `C[C@@H]1CN(CC(C)(C)N2CCCCC2)CC[C@@]1(O)C1CC1` was 12.62%; that for `CN(C)C(=O)N1CCC(C(=O)N2CCOC(CC3CCCCC3)C2)CC1` (stereo unspecified) was 54.77%; that for `O=C([C@H]1C[C@@H]2[C@@H](C1)OCCN2CC1CC1)N1CCCC1` was -1.29%.
For the molecule `Cc1cncc(C2CCCN(C(=O)c3cnco3)C2)n1` (stereo unspecified), the INHIBITION is reported as -10.44%.
In the case of `Cc1c(C(=O)NCCC(=O)N2CCOCC2)sc2ccc(F)cc12`, the INHIBITION is given as -6.64%.
Turning to `Cc1nnc([C@]23COC[C@H]2CN(Cc2nccs2)C3)o1`, the INHIBITION is listed as 51.36%.
For the molecule `CC(NC(=O)Cn1cc(-c2ccccc2)cn1)C1CC1` (stereo unspecified), the INHIBITION is given as 35.65%.
As for `CCO[C@@H]1CO[C@@]2(CCCN(S(=O)(=O)c3ccccc3)C2)C1`, the INHIBITION is listed as 32.66%.
In the case of `Cc1nc(-n2nc(C3CC3)cc2NC(=O)C(C)C)[nH]c(=O)c1C` it was 55.52%.
For `Cc1nc(C)n(CC2CCCN2CC(=O)Nc2cc(C(C)C)no2)n1` (stereo unspecified), the INHIBITION is recorded as 35.42%.
With `CN1CC(=O)N(c2cccc(F)c2)CC12CCN(CCO)C2` (stereo unspecified), the INHIBITION is given as -15.88%.
Consider `O=C(NCC1CCCCO1)c1ccc(-c2ccco2)[nH]c1=O` (stereo unspecified), for which the INHIBITION is recorded as 38.67%.
In the case of `NC(=O)CC1CCN(C(=O)NCc2ccc(-c3ccn[nH]3)cc2)CC1`, the INHIBITION is listed as 7.13%.
With `c1cnc(-c2noc(C3CN(Cc4ccsc4)C3)n2)cn1`, the INHIBITION was 5.39%.
In the case of `Cc1cc(C)n(C2CCCN(C(=O)CCNc3ncccn3)C2)n1` (stereo unspecified), the INHIBITION is 70.27%.
